Marburg entry inh = Marburg virus entry inhibition; Marburg virus pseudotyped entry inhibition, cell reporter; Potency, µM (highest dose often 37.8 µM), inactives show at the highest dose activity change, negative = inhibition, actives largely listed as inhibitors; 300,000 compounds, 1.8% hits; AID 540276; calls by dose curve; tested in HEK293 cells
FMDV antiviral = antivirals against foot and mouth disease virus | FMDV antiviral cell-based qHTS | Potency, µM (highest dose often 57.9 µM), for inactives: top-dose activity change, negative = inhibition, most hits filed as inhibitors | 410,000 compounds, 1.2% hits; calls by dose curve; tested in HEK293T cells; also: read-out not given here; nearly all actives have a fitted effect of over 45% in size
VACV Venus inh = vaccinia inhibition (Venus reporter). 330,000 compounds, 0.46% hits. Vaccinia virus Venus reporter expression, fluorescence. Potency, µM (titrated, usually from 36.5 µM), inactives show at the highest dose activity change, negative = inhibition, usual class: inhibitors; calls by dose curve; tested in A549 cells; also: nearly all actives have a fitted effect of over 30% in size
Lassa entry inh = blocks Lassa virus binding to or entry into cells; Potency, µM (highest dose often 37.9 µM), inactives show top-dose activity change, negative = inhibition, actives largely listed as inhibitors; Lassa virus pseudotype entry inhibition, cell reporter; 300,000 compounds, 1.2% hits; AID 540256; calls by dose curve; tested in HEK293 cells; also: nearly all actives have a fitted effect of over 50% in size
Vaccinia mCherry = vaccinia inhibition (mCherry reporter) | Vaccinia virus mCherry reporter infection, fluorescence | Potency, µM (highest dose often 36.5 µM), inactives show top-dose activity change, negative = inhibition, hits mostly inhibitors | 310,000 compounds, 0.63% hits | AID 720579; calls by dose curve; tested in A549 cells; also: nearly all actives have a fitted effect of over 35% in size
An asterisk follows results filed as active; i = inactive; ? = inconclusive; . = no result shown; + = active, no number; [ ] = dose if it differs, or a comment. The list is not random: actives were taken first. Their share in the collection is about 3.2%. % is scaled to controls: 0 for no effect and ±100 for the full control effect; potency is read from the fitted curve at half-maximal effect.

SMILES	Marburg entry inh	FMDV antiviral	VACV Venus inh	Lassa entry inh	Vaccinia mCherry
COc1ccccc1C1NC(c2ccc3c(c2)OCO3)=CC(c2cc(Br)ccc2O)N1 (stereo not given)	.	.	9%	.	29%
CCOC(=O)/C(=C\C=C1/Sc2ccccc2N1CC)C(C)=O	?	5%	-24%	2.8µM*	?
CCN1/C(=C/C=C/c2oc3ccc(-c4ccccc4)cc3[n+]2CC)Oc2ccc(-c3ccccc3)cc21	2.5µM*	8.9µM*	.	4.5µM*	169%
O=C(COC(=O)c1ccc(F)c([N+](=O)[O-])c1)NC(=O)NCc1ccccc1	?	32µM*	-18%	?	-2%
COc1ccc(NC(=O)c2ccc(-c3csc(C)n3)cc2)cc1	?	-7%	4%	?	i
Cc1nonc1NCn1nnc2ccccc21	19%	-11%	-18%	?	-15%
Cc1nn(CC(=O)NCCc2ccccc2)c(=O)c2ccccc12	1%	-17%	-11%	0%	-17%
CCOc1ccc(NC(=S)NC(=O)/C=C/c2ccc(OC)c(OC)c2)c([N+](=O)[O-])c1	15µM*	-18%	-16%	?	i
Cc1cc2c(N=O)c(NO)ccc2[nH]1	1.4µM*	-2%	?	?	?
CC(C)(C)NC(=O)C(c1ccc(O)cc1)N(Cc1ccccc1)C(=O)CCC(=O)Nc1nccs1 (stereo not given)	-28%[46.1 µM]	-2%	-11%	-10%	-11%
Oc1cc(O)cc(/C=C/c2ccc(O)c(O)c2)c1	?	?	-16%	4.1µM*	-25%
CCOC(=S)SCC(=O)Nc1nc(-c2ccc(Br)cc2)cs1	?	?	?	8.9µM*	?
NC(=O)[C@@H]1CCCN1C(=O)c1cc(NC(=O)c2ccccc2)cc2ncn(C3CCCC3)c12	.	12%	-14%	.	i
CCOC(=O)N1CCc2c(sc3c2C(=O)NC(c2ccc(N(C)C)cc2)N3)C1 (stereo not given)	?	0%	-18%[7.34 µM]	?	-22%[7.34 µM]
CCOC(=O)c1cc2c(=O)n3cccc(C)c3nc2n(Cc2ccco2)c1=NC(=O)c1cccnc1	?	9%	-18%	9%	-15%
FC(F)(F)c1ccccc1-c1nccc(NCCN2CCOCC2)n1	.	0%	.	.	.
CN(C)S(=O)(=O)N(CC(=O)Nc1ccccc1F)c1ccccc1	-15%	7%	.	-1%	.
Cc1ccc(S(=O)(=O)NCCSc2nnnn2-c2ccccc2)cc1	-14%[46.1 µM]	15%	-14%	-17%[46.1 µM]	-14%
CCCCn1c(=O)[nH]c(=O)c2c1nc(-c1ccccc1F)n2Cc1ccccc1OC	?	?	-23%	11µM*	-8%
COCCn1c(SCc2nc3scc(-c4ccc(Cl)cc4)c3c(=O)[nH]2)nnc1-c1cccc(C)c1	?	40µM*	?	-25%	?
OC1(c2ccc(Cl)cc2)CCN(Cc2c[nH]c3ccccc23)CC1	2.8µM*	-23%	-17%	?	-3%
Cc1cc(C)nc(SC2=CS(=O)(=O)c3ccccc32)n1	4.5µM*	?	2µM*	?	13µM*
Cc1cnc(CNc2nc(-c3ccccc3C(F)(F)F)nc3ccccc23)cn1	.	-11%	.	.	.
O=C(Nc1ccc2c(c1)OCCO2)c1coc2ccccc2c1=O	-5%	7.9µM*	-25%	-6%	?
CCOC(=O)C1(Cc2ccccc2)CCN(Cc2cccc3c2OCO3)CC1	?	-11%	-10%	-7%	-13%
SMILES	Marburg entry inh	FMDV antiviral	VACV Venus inh	Lassa entry inh	Vaccinia mCherry
CC1CCCN(C(=O)CCNS(=O)(=O)c2ccc3c(c2)c(=O)n(C)c(=O)n3C)C1 (stereo not given)	.	10%	.	.	.
CCOC(=O)c1nnc(-c2cccs2)nc1Oc1ccc(Cl)cc1	2%[46.1 µM]	28µM*	-23%	5%	-24%
CCC(=O)Nc1ccc(NC(=O)c2ccccn2)cn1	?	13%	-4%	10µM*	-18%
O=C(N/N=C/c1sc(N2CCOCC2)nc1-c1ccccc1)c1ccccc1Cl	9%[46.1 µM]	-16%	-20%	?	-5%
CCOC1=C2[C@H](c3ccc(CC)cc3)N(S(=O)(=O)c3ccc(C)cc3)C[C@H]2C(C#N)(C#N)C(C#N)(C#N)C1	.	35µM*	3%	.	i
Cc1ccc(/C=[N+](/C)[O-])cc1	12%[46.1 µM]	-11%	-13%	17%[46.1 µM]	-2%
Nc1nn(-c2ccccc2)c(N)c1N=Nc1ccc2c(c1)OCO2	8.9µM*	-15%	?	?	?
Cn1c(=O)n(C)c2cc([N+](=O)[O-])c(N3CCN(C(=O)c4ccccc4Cl)CC3)cc21	?	.	-16%	?	-15%
CCOC(=O)C1(CCCc2ccccc2)CCN(C(=O)c2cncs2)CC1	-25%[46.1 µM]	-27%	-17%	?	-11%
O=C(c1cn[nH]c1)N1CCc2c([nH]c3ccccc23)C1c1c(F)cccc1Cl (stereo not given)	?	-7%	-15%	?	10µM*
CCNC(=O)CN(c1ccc(Cl)cc1)S(=O)(=O)c1ccccc1	1.2µM*	-22%	.	?	.
O=C(Cc1ccc([N+](=O)[O-])cc1)N/N=C/c1ccc([N+](=O)[O-])o1	.	-13%	11µM*	.	10µM*
COC(=O)c1ccccc1NC(=O)CN1CCCCC1	?	-18%	+	?	+
CC1CCN(C(=O)CCN2C(=O)/C(=C/c3cccs3)SC2=S)CC1	?	-11%	-26%	5.6µM*	?
CCN(CCCn1c(SCC#N)nc2ccccc2c1=O)c1ccccc1	9.2µM*	?	.	?	.
Cc1oc2ccc(O)c(CN(C)C)c2c1C(=O)c1ccccc1	11µM*	0%	-23%	?	-21%
CC(C)C1CC(CCN)(Cc2ccccc2)CCO1 (stereo not given)	15µM*	-9%	-17%	0%[46.1 µM]	-9%
N#Cc1cn(-c2ccccc2)nc1-c1ccccc1	1%	.	?	0%	?
Cc1cnc(NC(=O)c2sc3ccccc3c2Cl)s1	?	-54%	-7%	?	i
CC[C@]12c3[nH]c4cc(-c5ccco5)ccc4c3CCN1C(=O)[C@@H](CC(=O)NCc1cccc(C(F)(F)F)c1)C[C@@H]2C(=O)N1CCN(C(=O)c2ccco2)CC1	.	?	?	.	13µM*
CC(C(=O)NCC1CCCCC1)N(C)Cc1ccc(Cl)cc1 (stereo not given)	?	-30%	-18%	-3%[46.1 µM]	-15%
CCC(C)(C)n1nnnc1C(c1cccs1)N1CC=C(c2ccc(F)cc2)CC1 (stereo not given)	15µM*	.	-26%	?	-23%
COc1ccc(NC(=O)Nc2nc(C)cc(C)n2)c(OC)c1	.	-23%	.	.	.
CCSc1nnc(NC(=O)C(CC)(C(F)(F)F)C(F)(F)F)s1	?	?	?	13µM*	.
Cc1ccc(Cn2ncc3c(N4CCOCC4)ncnc32)cc1	-19%	?	.	4%	.
